Composite z-score, z-score and composite Z-score data for 5 molecules are collected here from PubChem BioAssay.

Structures are written as SMILES. Activity calls are given as the source filed them.

Test [1] concerns Human papillomavirus type 1a protein E7 (residues 44-93). As to the kind of experiment: small molecules binding HPV E7 44-93 – biochemical, small-molecule microarray, residues 44-93, 635 nm fluorescence, primary screen (AID 1108).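 Note: E7 fragment applied at 1 µg/mL in TBST for 1 h at 4 C; score combines spot fluorescence with its signal to noise ratio.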 The following applies: fluorescence 635 nm, higher = more signal.
Test [2] is described as follows: hepatitis C replication reporter changes, two-sided – Huh7 cells, luciferase reporter, HCV replication inhibitor project, primary screen (AID 1109).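 Note: huh7 hepatoma cells harbouring a luciferase neomycin HCV replicon reporter; luciferase luminescence as measure of HCV replicon replication; test concentration not given here.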 The following applies: Huh7 HCV replicon luciferase reporter, 48 h; higher = more signal. On the technique in general: In a reporter assay the amount or activity of a reporter protein is the signal.
Test [3] addresses Left-right determination factor 2 (Homo sapiens) (UniProt O00292). In words: small molecules binding LEFTY2 protein – biochemical, small-molecule microarray, 635 nm fluorescence scan, primary screen (AID 1110). The note with it: higher = more signal.
Test [4] concerns the target Calmodulin-1 (Homo sapiens) (UniProt P0DP23). As to the kind of experiment: small molecules binding calmodulin-1 with EGTA – biochemical, small-molecule microarray, Cy5-labelled CALM1, profiling panel (AID 1111).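 Note: labelled calmodulin applied in Tris saline Tween buffer holding calcium plus EGTA and DTT.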 The following applies: Cy5-CALM1 binding fluorescence, higher = more signal.
For test [5] the target is unchanged. As to the kind of experiment: small molecules binding Ca-loaded calmodulin-1 – biochemical, small-molecule microarray, Cy5-labelled CALM1, plus calcium, artefact control for SMM control-protein annotation, profiling panel (AID 1112).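 Note: score merges spot fluorescence with signal to noise from triplicate slides.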 The note with it: Cy5-CALM1 binding fluorescence, higher = more signal.
Test [6] is described as follows: probe aWnt5a binding to arrayed compounds – biochemical, biotinylated probe, 635/667 nm fluorescence, primary screen (AID 1113).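 Note: score merges 667 nm fluorescence intensity with signal-to-noise per printed feature.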 The note with it: small-molecule microarray, higher = more signal.
Test [7] in a line: probe aShh binding to arrayed compounds – biochemical, biotinylated probe, 635/667 nm fluorescence, primary screen (AID 1114).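 Note: probe is biotin-labelled aShh protein from a stem cell growth factor screen; measures binding of labelled protein to compounds printed on the slide; score merges feature fluorescence at 667 nm with signal-to-noise.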 The following applies: small-molecule microarray, higher = more signal.
Test [8] can be described thus: probe aNog binding to arrayed compounds – biochemical, biotinylated probe, 635/667 nm fluorescence, primary screen (AID 1115).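 Note: probe is biotinylated aNog protein used at 0.15 µg/mL for 1 h at 4 C; z-score combines 667 nm fluorescence of each spot with its signal to noise.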 The following applies: small-molecule microarray, higher = more signal.
In test [9] the target is Torsin-1A-interacting protein 1 (Homo sapiens) (UniProt Q5JTV8). In words: compound microarray binding of lysate hLAP1 – cell lysate, small-molecule microarray, COS7 lysate, 635/667 nm fluorescence, primary screen (AID 1116). The following applies: 635 nm fluorescence, higher = more signal.
In test [10] the target is Alpha-bungarotoxin (Bungarus multicinctus) (UniProt P60615). In words: compounds binding labelled alpha-BTX control protein – biochemical, small-molecule microarray, Alexa647 label, 635/667 nm fluorescence, artefact control for SMM control protein annotation, profiling panel (AID 1117). The note with it: alpha-BTX-A647 binding fluorescence, higher = more signal.
The target in test [11] is Albumin (Bos taurus) (UniProt P02769). In words: compounds binding labelled BSA control protein – biochemical, small-molecule microarray, Alexa647 label, 635/667 nm fluorescence, artefact control for SMM control protein annotation, profiling panel (AID 1118).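 Note: score merges 667 nm emission intensity and signal-to-noise per printed compound spot.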 The following applies: BSA-A647 binding, fluorescence 635 nm, higher = more signal.
Test [12] can be described thus: probe aXIP binding to arrayed compounds – biochemical, NeuroSMM set, 635/667 nm fluorescence, primary screen (AID 1119).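 Note: probe is the protein aXip251-270 applied at 1 µg/mL to compound-printed slides; binding of probe to printed compounds measured as 667 nm fluorescence plus signal to noise.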 The following applies: small-molecule microarray, higher = more signal, called active from +8 up or from −8 down.
The nature of test [13]: probe aNOTCH3 binding on compound microarray – biochemical, small-molecule microarray, 635/667 nm fluorescence, primary screen (AID 1120).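 Note: probe is a biotin-tagged antibody raised against NOTCH3 rather than NOTCH3 protein; score merges spot fluorescence near 667 nm with spot signal to noise.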 The following applies: higher = more signal.
A short description of test [14]: probe aNOTCH2 binding on compound microarray – biochemical, small-molecule microarray, 635/667 nm fluorescence, primary screen (AID 1121).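 Note: score merges feature fluorescence read at 667 nm with its signal to noise.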 The note with it: higher = more signal.
The target in test [15] is Carbonic anhydrase 2 (Homo sapiens) (UniProt P00918). As to the kind of experiment: compounds binding carbonic anhydrase 2 – biochemical, small-molecule microarray, Alexa647-labelled CAII, profiling panel (AID 1122). The following applies: CAII-A647 binding fluorescence, higher = more signal.
A short description of test [16]: COS7 lysate on small-molecule microarray, probe aHis, 635 nm (AID 1123).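 Note: z-score combines 667nm fluorescence intensity with signal-to-noise per printed compound spot.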 The following applies: COS7 cell lysate, fluorescence, higher = more signal.
A short description of test [17]: probe aLAP1 signal on lysate-treated microarray – cell lysate, small-molecule microarray, COS7 lysate, primary screen (AID 1124).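 Note: lysate comes from COS7 cells expressing LAP1 and is applied at 0.3 µg/mL; score merges spot fluorescence near 667 nm with signal-to-noise over triplicate slides.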 The following applies: probe aLAP1, fluorescence, higher = more signal.
The test system of test [18] is Sam68 (KHDRBS1). As to the kind of experiment: compounds binding KHDRBS1 protein – biochemical, small-molecule microarray, 635 nm fluorescence, primary screen (AID 1125).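 Note: score merges 667 nm channel intensity with signal to noise over triplicate slides.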 The following applies: higher = more signal.
Test [19] deals with Chordin-like protein 2 (CHRDL2). As to the kind of experiment: compounds binding chordin-like 2 – biochemical, small-molecule microarray, 635 nm fluorescence, primary screen (AID 1126).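 Note: printed compound slides probed with Chrdl2 protein at 4 µg/mL for 1 h at 4 C; score merges 667 nm emission intensity with signal to noise over three replicate slides.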 The note with it: fluorescence 635 nm, higher = more signal.
Test [20] has as its target Concanavalin-A (Canavalia ensiformis) (UniProt P02866). In words: compounds binding concanavalin A lectin – biochemical, small-molecule microarray, Alexa647 label, 635 nm, artefact control for SMM control protein annotation, primary screen (AID 1127).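 Note: z combines 667 nm emission intensity with signal-to-noise across three replicate slides.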 The following applies: ConA-A647 binding fluorescence, higher = more signal.

Torsin-1A-interacting protein 1 (Homo sapiens), sequence (Q5JTV8 whole entry, looked up): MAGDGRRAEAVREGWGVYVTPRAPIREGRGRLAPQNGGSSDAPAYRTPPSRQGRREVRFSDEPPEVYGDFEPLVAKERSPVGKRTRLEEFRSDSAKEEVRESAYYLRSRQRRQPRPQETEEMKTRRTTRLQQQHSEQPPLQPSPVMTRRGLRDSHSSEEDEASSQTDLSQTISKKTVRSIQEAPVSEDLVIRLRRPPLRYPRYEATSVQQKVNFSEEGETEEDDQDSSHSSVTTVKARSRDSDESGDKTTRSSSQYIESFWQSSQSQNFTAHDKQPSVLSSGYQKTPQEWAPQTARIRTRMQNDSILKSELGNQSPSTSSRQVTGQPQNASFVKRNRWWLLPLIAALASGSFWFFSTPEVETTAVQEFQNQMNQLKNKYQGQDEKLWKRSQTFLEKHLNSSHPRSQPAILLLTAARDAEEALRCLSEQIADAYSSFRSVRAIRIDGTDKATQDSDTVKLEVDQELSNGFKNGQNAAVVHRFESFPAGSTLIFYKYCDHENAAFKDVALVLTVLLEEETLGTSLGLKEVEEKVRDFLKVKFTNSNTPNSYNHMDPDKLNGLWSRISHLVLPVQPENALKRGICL
Alpha-bungarotoxin (Bungarus multicinctus), sequence (P60615 whole entry, looked up): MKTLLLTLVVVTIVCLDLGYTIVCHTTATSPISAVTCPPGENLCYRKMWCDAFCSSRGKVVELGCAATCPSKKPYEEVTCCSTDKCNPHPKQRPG
Left-right determination factor 2 (Homo sapiens), sequence (O00292 whole entry, looked up): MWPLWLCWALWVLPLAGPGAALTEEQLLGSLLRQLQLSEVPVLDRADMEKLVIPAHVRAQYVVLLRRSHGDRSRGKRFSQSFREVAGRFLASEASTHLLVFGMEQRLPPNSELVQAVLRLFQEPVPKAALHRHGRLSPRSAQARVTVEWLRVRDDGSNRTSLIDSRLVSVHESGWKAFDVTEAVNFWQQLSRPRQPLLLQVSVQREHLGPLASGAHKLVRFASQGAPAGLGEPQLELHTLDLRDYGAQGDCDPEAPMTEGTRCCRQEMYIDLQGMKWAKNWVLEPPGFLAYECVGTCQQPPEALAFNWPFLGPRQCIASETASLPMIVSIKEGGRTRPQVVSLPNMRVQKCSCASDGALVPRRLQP
Concanavalin-A (Canavalia ensiformis), sequence (P02866 whole entry, looked up): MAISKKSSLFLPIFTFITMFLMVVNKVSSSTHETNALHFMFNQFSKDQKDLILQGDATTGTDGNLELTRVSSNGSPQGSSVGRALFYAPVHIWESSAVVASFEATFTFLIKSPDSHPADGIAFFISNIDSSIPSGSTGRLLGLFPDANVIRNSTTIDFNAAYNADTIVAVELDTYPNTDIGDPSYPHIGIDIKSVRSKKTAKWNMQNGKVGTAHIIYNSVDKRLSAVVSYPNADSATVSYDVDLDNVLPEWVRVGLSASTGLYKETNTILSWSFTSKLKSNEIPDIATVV
Albumin (Bos taurus), sequence (P02769 whole entry, looked up): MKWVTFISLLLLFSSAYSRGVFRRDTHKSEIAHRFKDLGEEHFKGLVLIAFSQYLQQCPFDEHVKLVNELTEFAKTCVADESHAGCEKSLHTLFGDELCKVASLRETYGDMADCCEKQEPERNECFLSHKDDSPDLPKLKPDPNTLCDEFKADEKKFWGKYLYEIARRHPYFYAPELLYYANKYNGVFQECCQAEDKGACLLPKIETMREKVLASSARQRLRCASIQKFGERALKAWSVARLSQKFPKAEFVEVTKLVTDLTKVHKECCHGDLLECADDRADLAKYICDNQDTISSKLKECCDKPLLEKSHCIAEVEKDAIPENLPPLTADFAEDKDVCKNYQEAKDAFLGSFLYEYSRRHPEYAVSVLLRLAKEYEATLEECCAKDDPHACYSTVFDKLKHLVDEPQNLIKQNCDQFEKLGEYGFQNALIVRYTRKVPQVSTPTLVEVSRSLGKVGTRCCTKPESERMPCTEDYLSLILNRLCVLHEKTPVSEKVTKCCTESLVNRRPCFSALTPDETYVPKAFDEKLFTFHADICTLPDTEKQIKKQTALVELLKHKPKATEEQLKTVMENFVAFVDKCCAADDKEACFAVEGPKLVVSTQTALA

For `O=C1O[C@@H](c2ccccc2)[C@@H](c2ccccc2)N2[C@@H](c3ccccc3OCCO)[C@]3(C(=O)Nc4ccc(C#CCCO)cc43)[C@@H](C(=O)Nc3nc4ccccc4s3)[C@H]12`, the composite z-score in test [1] is -0.503; in [3] it was 1.02; in test [4], 1.7; in [5] it was 0.64; in test [6], -0.0572; in test [7] it was -0.289. Also, the composite z-score in test [8] was -0.523; in test [9] it was 0.326; in test [10], 1.82; in test [11] it was 0.792; in test [13] it was 0.302; in [14], 0.0203. The composite z-score was 0.428 in test [15]; 1.28 in [16]; 1.33 in test [17]; 1.31 in test [18]; 0.529 in [19]; 1.14 in test [20]. For the same molecule, the z-score in test [2] is -2.12. The composite Z-score in test [12] is 0.229 (inactive).

On to `CCOC(=O)[C@H]1C/C=C/C[C@H](C(=O)OCC)C(=O)O[C@H]2[C@@H](OC)O[C@H](CO)[C@@H](OC(=O)Nc3ccc(OC)cc3)[C@@H]2OC1=O`, for which the composite z-score was 0.89 in [1]; 0.721 in test [3]; 0.433 in test [4]; 0.118 in test [5]; 0.0395 in test [6]; -0.0146 in test [7]. Besides, the composite z-score in test [8] is 0.206; in test [9], 0.753; in test [10], 1.09; in [11], 0.441; in test [13], 0.292; in test [14], 0.0196. Moreover, the composite z-score came to 0.475 in [15]; 0.984 in test [16]; 1.16 in test [17]; 1.32 in test [18]; 0.37 in test [19]; 0.92 in test [20]. Moreover, in test [2], the z-score is -2.82. Besides, the composite Z-score in [12] was 0.937 (inactive).

Turning to `Cc1ccc(S[C@]2(C(=O)NCCN3CCOCC3)CC(=O)N(Cc3ccccc3C(F)(F)F)[C@@H]2c2ccc(CO)cc2I)cc1`, the composite z-score in test [1] is 0.323; in test [3] it was -1.49; in test [4] it was -0.69; in [5], 0.116; in test [6], -0.0792; in test [7], -0.0866. Moreover, the composite z-score is 0.0331 in test [8]; -0.0897 in [9]; -0.529 in test [10]; 0.274 in test [11]; -0.171 in [13]; -0.131 in test [14]. For the same molecule, the composite z-score in test [15] is 0.371; in test [16], 0.702; in test [17] it was 0.23; in [18] it was 0.397; in test [19] it was -0.777; in test [20], -0.278. The molecule also showed a z-score in test [2] of -1.64. For the same molecule, in [12], the composite Z-score is 0.139 (inactive).

Regarding `NC(=O)NCC#Cc1ccc2c(c1)[C@]1(C(=O)N2)[C@H](c2ccc(O)cc2)N2[C@H](c3ccccc3)[C@H](c3ccccc3)OC(=O)[C@H]2[C@@H]1C(=O)Nc1nc2ccccc2s1`, the composite z-score in test [1] is 0.89; in test [3], 0.413; in [4], 0.563; in [5], 0.229; in [6] it was 0.168; in test [7], 0.246. The composite z-score is 0.563 in [8]; 0.633 in [9]; 1.23 in test [10]; 0.121 in [11]; -0.0259 in test [13]; -0.0203 in [14]. Further, the composite z-score in [15] is 0.431; in test [16] it was 0.66; in [17], 0.11; in [18], 0.637; in test [19] it was 1.17; in [20] it was 0.962. The z-score in test [2] was -1.27. In addition, the composite Z-score in [12] was 0.0296 (inactive).

For `O=C1O[C@@H](c2ccccc2)[C@@H](c2ccccc2)N2[C@@H](c3ccccc3OCCO)[C@]3(C(=O)Nc4ccccc43)[C@@H](C(=O)NC[C@H](O)c3ccccc3)[C@H]12`, the composite z-score was 0.705 in [1]; -0.555 in test [3]; 1.08 in test [4]; 0.845 in test [5]; -0.152 in [6]; 0.0557 in [7]. Besides, the composite z-score in test [8] is -0.0161; in test [9], 1.35; in test [10], -0.327; in test [11], 0.641; in test [13], -0.213; in test [14] it was -0.14. Also, the composite z-score was 0.586 in test [15]; 1.32 in [16]; 0.487 in test [17]; 0.9 in test [18]; -1.15 in [19]; 0.196 in [20]. The same molecule registered a z-score in [2] of -3.3. The composite Z-score in test [12] is -0.0662 (inactive).
